From PMC11006913
Changes are numbered by the printed parent chain.

What was measured:
Assay in all cases: PBM; 200 nM protein, PBS
Conditions in all cases: dsDNA, one strand shown
HOXC9 [1] = target: HOXC9 (Homo sapiens, UniProt P31274 178-260, K195R)
HOXC9 [2] = target: HOXC9 (Homo sapiens, UniProt P31274 178-260)
HOXC9 [3] = target: HOXC9 (Homo sapiens, UniProt P31274 178-260, R193K)
HOXC9 [4] = target: HOXC9 (Homo sapiens, UniProt P31274 178-260, R222W)
PROP1 [5] = target: PROP1 (Homo sapiens, UniProt O75360 56-141)
Sequence of PROP1 (Homo sapiens, UniProt O75360 56-141) (O75360 56-141): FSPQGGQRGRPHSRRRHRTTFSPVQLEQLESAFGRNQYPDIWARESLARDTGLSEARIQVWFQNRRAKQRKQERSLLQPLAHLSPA

PROP1 [6] = target: PROP1 (Homo sapiens, UniProt O75360 56-141, R99H)
Sequence of PROP1 (Homo sapiens, UniProt O75360 56-141, R99H) (O75360 56-141 R99H): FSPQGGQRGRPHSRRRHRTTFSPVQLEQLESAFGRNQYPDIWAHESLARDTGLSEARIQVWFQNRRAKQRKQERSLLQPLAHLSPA

PROP1 [7] = target: PROP1 (Homo sapiens, UniProt O75360 56-141, F88S)
Sequence of PROP1 (Homo sapiens, UniProt O75360 56-141, F88S) (O75360 56-141 F88S): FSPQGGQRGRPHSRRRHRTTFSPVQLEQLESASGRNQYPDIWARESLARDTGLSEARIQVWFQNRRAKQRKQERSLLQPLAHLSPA

ALX3 = ALX3 (Homo sapiens, UniProt O95076 139-225)
Sequence of ALX3 (O95076 139-225): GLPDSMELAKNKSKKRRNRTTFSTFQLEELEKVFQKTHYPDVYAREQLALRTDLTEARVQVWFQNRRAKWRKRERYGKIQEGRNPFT

HOXA7 [8] = target: HOXA7 (Homo sapiens, UniProt P31268 116-202)
Sequence of HOXA7 (Homo sapiens, UniProt P31268 116-202) (P31268 116-202): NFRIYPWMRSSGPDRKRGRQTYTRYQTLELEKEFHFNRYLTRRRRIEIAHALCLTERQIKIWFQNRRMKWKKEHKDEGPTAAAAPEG

HOXC10 [9] = target: HOXC10 (Homo sapiens, UniProt Q9NYD6 254-340)
Sequence of HOXC10 (Homo sapiens, UniProt Q9NYD6 254-340) (Q9NYD6 254-340): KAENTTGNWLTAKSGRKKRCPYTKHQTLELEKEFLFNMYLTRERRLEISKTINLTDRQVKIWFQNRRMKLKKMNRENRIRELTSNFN

HOXA2 [10] = target: HOXA2 (Homo sapiens, UniProt O43364 129-215, R185T)
Sequence of HOXA2 (Homo sapiens, UniProt O43364 129-215, R185T) (O43364 129-215 R185T): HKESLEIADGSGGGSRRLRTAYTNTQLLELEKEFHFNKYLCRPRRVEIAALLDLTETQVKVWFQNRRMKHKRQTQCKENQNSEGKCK

HOXA2 [11] = target: HOXA2 (Homo sapiens, UniProt O43364 129-215, R185K)
Sequence of HOXA2 (Homo sapiens, UniProt O43364 129-215, R185K) (O43364 129-215 R185K): as the sequence (O43364 129-215 R185T) above, with T57K counted along it

HOXC10 [12] = target: HOXC10 (Homo sapiens, UniProt Q9NYD6 254-340, K271E)
Sequence of HOXC10 (Homo sapiens, UniProt Q9NYD6 254-340, K271E) (Q9NYD6 254-340 K271E): as the sequence (Q9NYD6 254-340) above, with K18E counted along it

HOXA2 [13] = target: HOXA2 (Homo sapiens, UniProt O43364 129-215, Y150S)
Sequence of HOXA2 (Homo sapiens, UniProt O43364 129-215, Y150S) (O43364 129-215 Y150S): as the sequence (O43364 129-215 R185T) above, with Y22S, T57R counted along it

HOXA7 [14] = target: HOXA7 (Homo sapiens, UniProt P31268 116-202, W177C)
Sequence of HOXA7 (Homo sapiens, UniProt P31268 116-202, W177C) (P31268 116-202 W177C): as the sequence (P31268 116-202) above, with W62C counted along it

HOXA2 [15] = target: HOXA2 (Homo sapiens, UniProt O43364 129-215)
Sequence of HOXA2 (Homo sapiens, UniProt O43364 129-215) (O43364 129-215): as the sequence (O43364 129-215 R185T) above, with T57R counted along it

NKX3-2 [16] = target: NKX3-2 (Homo sapiens, UniProt P78367 192-278, P234S)
Sequence of NKX3-2 (Homo sapiens, UniProt P78367 192-278, P234S) (P78367 192-278 P234S): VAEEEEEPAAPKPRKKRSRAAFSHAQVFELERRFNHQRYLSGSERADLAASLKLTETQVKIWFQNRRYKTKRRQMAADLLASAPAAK

NKX3-2 [17] = target: NKX3-2 (Homo sapiens, UniProt P78367 192-278)
Sequence of NKX3-2 (Homo sapiens, UniProt P78367 192-278) (P78367 192-278): as the sequence (P78367 192-278 P234S) above, with S43P counted along it

VENTX [18] = target: T1, VENTX (Homo sapiens, UniProt O95231 78-163)
T1 sequence: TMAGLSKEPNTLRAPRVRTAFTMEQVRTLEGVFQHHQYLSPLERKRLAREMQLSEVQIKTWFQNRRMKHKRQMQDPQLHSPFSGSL

VENTX [19] = target: T2, VENTX (Homo sapiens, UniProt O95231 78-163, Y115F)
T2 sequence: T1 sequence with Y38F

Sequence of HOXC9 (Homo sapiens, UniProt P31274 178-260) (P31274 178-260): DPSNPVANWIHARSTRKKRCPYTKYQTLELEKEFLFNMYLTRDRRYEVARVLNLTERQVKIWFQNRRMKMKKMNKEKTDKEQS
Sequence of HOXC9 (Homo sapiens, UniProt P31274 178-260, R193K) (P31274 178-260 R193K): as the sequence (P31274 178-260) above, with R16K counted along it
Sequence of HOXC9 (Homo sapiens, UniProt P31274 178-260, R222W) (P31274 178-260 R222W): as the sequence (P31274 178-260) above, with R45W counted along it
Sequence of HOXC9 (Homo sapiens, UniProt P31274 178-260, K195R) (P31274 178-260 K195R): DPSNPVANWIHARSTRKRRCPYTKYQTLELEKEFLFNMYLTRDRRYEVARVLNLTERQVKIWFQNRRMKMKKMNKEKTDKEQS

**Q.** How did the binding signal (HOXC9 [1]) turn out when AGTATTAT was run?
**A.** 11.6 upbm affinity estimate (log intensity, higher = more binding, comparable within an allelic series)

**Q.** What about the binding signal (HOXC9 [2]) of the same sequence?
**A.** 11.6 upbm affinity estimate (log intensity, higher = more binding, comparable within an allelic series)

**Q.** And the binding signal (HOXC9 [3])?
**A.** 11.6 upbm affinity estimate (log intensity, higher = more binding, comparable within an allelic series)

**Q.** Which binding signal (HOXC9 [1]) does the source give for CCTCTGGA here?
**A.** 9.66 upbm affinity estimate (log intensity, higher = more binding, comparable within an allelic series)

**Q.** And the binding signal (HOXC9 [2])?
**A.** 9.58 upbm affinity estimate (log intensity, higher = more binding, comparable within an allelic series)

**Q.** What about the binding signal (HOXC9 [3]) of the same sequence?
**A.** 9.64 upbm affinity estimate (log intensity, higher = more binding, comparable within an allelic series)

**Q.** What about the binding signal (HOXC9 [4]) of the same sequence?
**A.** 9.74 upbm affinity estimate (log intensity, higher = more binding, comparable within an allelic series)

**Q.** For GGGCACGA, which binding signal (HOXC9 [1]) is on record?
**A.** 9.75 upbm affinity estimate (log intensity, higher = more binding, comparable within an allelic series)

**Q.** What about the binding signal (HOXC9 [2]) of the same sequence?
**A.** 9.85 upbm affinity estimate (log intensity, higher = more binding, comparable within an allelic series)

**Q.** And the binding signal (HOXC9 [3])?
**A.** 9.76 upbm affinity estimate (log intensity, higher = more binding, comparable within an allelic series)

**Q.** And the binding signal (HOXC9 [4])?
**A.** 9.89 upbm affinity estimate (log intensity, higher = more binding, comparable within an allelic series)

**Q.** How did the binding signal (HOXC9 [1]) turn out when TAAAGTGA was run?
**A.** 11.3 upbm affinity estimate (log intensity, higher = more binding, comparable within an allelic series)

**Q.** What about the binding signal (HOXC9 [2]) of the same sequence?
**A.** 11.4 upbm affinity estimate (log intensity, higher = more binding, comparable within an allelic series)

**Q.** What about the binding signal (HOXC9 [3]) of the same sequence?
**A.** 11.4 upbm affinity estimate (log intensity, higher = more binding, comparable within an allelic series)

**Q.** For GGGGGGCA, which binding signal (HOXC9 [1]) is on record?
**A.** 9.42 upbm affinity estimate (log intensity, higher = more binding, comparable within an allelic series)

**Q.** What about the binding signal (HOXC9 [2]) of the same sequence?
**A.** 9.53 upbm affinity estimate (log intensity, higher = more binding, comparable within an allelic series)

**Q.** What about the binding signal (HOXC9 [3]) of the same sequence?
**A.** 9.49 upbm affinity estimate (log intensity, higher = more binding, comparable within an allelic series)

**Q.** And the binding signal (HOXC9 [4])?
**A.** 9.28 upbm affinity estimate (log intensity, higher = more binding, comparable within an allelic series)

**Q.** CGCATTTA was tested. Which binding signal (HOXC9 [1]) did it give?
**A.** 11.1 upbm affinity estimate (log intensity, higher = more binding, comparable within an allelic series)

**Q.** What about the binding signal (HOXC9 [2]) of the same sequence?
**A.** 11.2 upbm affinity estimate (log intensity, higher = more binding, comparable within an allelic series)

**Q.** And the binding signal (HOXC9 [3])?
**A.** 11.2 upbm affinity estimate (log intensity, higher = more binding, comparable within an allelic series)

**Q.** With CTGTTATA as the sequence, how does the binding signal (HOXC9 [1]) read?
**A.** 11.5 upbm affinity estimate (log intensity, higher = more binding, comparable within an allelic series)

**Q.** And the binding signal (HOXC9 [2])?
**A.** 11.5 upbm affinity estimate (log intensity, higher = more binding, comparable within an allelic series)

**Q.** And the binding signal (HOXC9 [3])?
**A.** 11.5 upbm affinity estimate (log intensity, higher = more binding, comparable within an allelic series)

**Q.** What does the source list for CTGGACGC?
**A.** binding signal (HOXC9 [1]): 9.6 upbm affinity estimate (log intensity, higher = more binding, comparable within an allelic series); binding signal (HOXC9 [2]): 9.69 upbm affinity estimate (log intensity, higher = more binding, comparable within an allelic series); binding signal (HOXC9 [3]): 9.69 upbm affinity estimate (log intensity, higher = more binding, comparable within an allelic series); binding signal (PROP1 [5]): 6.69 upbm affinity estimate (log intensity, higher = more binding, comparable within an allelic series); binding signal (PROP1 [6]): 6.62 upbm affinity estimate (log intensity, higher = more binding, comparable within an allelic series); binding signal (HOXC9 [4]): 9.74 upbm affinity estimate (log intensity, higher = more binding, comparable within an allelic series); binding signal (PROP1 [7]): 6.59 upbm affinity estimate (log intensity, higher = more binding, comparable within an allelic series)

**Q.** With TTATACAA as the sequence, how does the binding signal (HOXC9 [1]) read?
**A.** 11.1 upbm affinity estimate (log intensity, higher = more binding, comparable within an allelic series)

**Q.** And the binding signal (HOXC9 [2])?
**A.** 11.1 upbm affinity estimate (log intensity, higher = more binding, comparable within an allelic series)

**Q.** What about the binding signal (HOXC9 [3]) of the same sequence?
**A.** 11.2 upbm affinity estimate (log intensity, higher = more binding, comparable within an allelic series)

**Q.** What about the binding signal (ALX3) of the same sequence?
**A.** 9.71 upbm affinity estimate (log intensity, higher = more binding, comparable within an allelic series)

**Q.** For CACCGGTC, which binding signal (HOXA7 [8]) is on record?
**A.** 8.56 upbm affinity estimate (log intensity, higher = more binding, comparable within an allelic series)

**Q.** And the binding signal (HOXC10 [9])?
**A.** 10 upbm affinity estimate (log intensity, higher = more binding, comparable within an allelic series)

**Q.** And the binding signal (HOXA2 [10])?
**A.** 7.38 upbm affinity estimate (log intensity, higher = more binding, comparable within an allelic series)

**Q.** What about the binding signal (HOXA2 [11]) of the same sequence?
**A.** 10.4 upbm affinity estimate (log intensity, higher = more binding, comparable within an allelic series)

**Q.** What about the binding signal (HOXC10 [12]) of the same sequence?
**A.** 9.92 upbm affinity estimate (log intensity, higher = more binding, comparable within an allelic series)

**Q.** What about the binding signal (HOXA2 [13]) of the same sequence?
**A.** 10.3 upbm affinity estimate (log intensity, higher = more binding, comparable within an allelic series)

**Q.** And the binding signal (HOXA7 [14])?
**A.** 8.34 upbm affinity estimate (log intensity, higher = more binding, comparable within an allelic series)

**Q.** What about the binding signal (HOXA2 [15]) of the same sequence?
**A.** 7.28 upbm affinity estimate (log intensity, higher = more binding, comparable within an allelic series)

**Q.** Which results are given for CCGGTACC?
**A.** binding signal (HOXC9 [1]): 9.7 upbm affinity estimate (log intensity, higher = more binding, comparable within an allelic series); binding signal (HOXC9 [2]): 9.7 upbm affinity estimate (log intensity, higher = more binding, comparable within an allelic series); binding signal (HOXC9 [3]): 9.72 upbm affinity estimate (log intensity, higher = more binding, comparable within an allelic series); binding signal (HOXC9 [4]): 9.71 upbm affinity estimate (log intensity, higher = more binding, comparable within an allelic series); binding signal (NKX3-2 [16]): 10.5 upbm affinity estimate (log intensity, higher = more binding, comparable within an allelic series); binding signal (NKX3-2 [17]): 10.6 upbm affinity estimate (log intensity, higher = more binding, comparable within an allelic series)

**Q.** Which results are given for GATGATCA?
**A.** binding signal (VENTX [18]): 9.89 upbm affinity estimate (log intensity, higher = more binding, comparable within an allelic series); binding signal (VENTX [19]): 9.51 upbm affinity estimate (log intensity, higher = more binding, comparable within an allelic series)

**Q.** Which binding signal (HOXA7 [8]) does the source give for ATTTAGAC here?
**A.** 9.49 upbm affinity estimate (log intensity, higher = more binding, comparable within an allelic series)

**Q.** For AATGGGGA, which binding signal (VENTX [18]) is on record?
**A.** 10.3 upbm affinity estimate (log intensity, higher = more binding, comparable within an allelic series)
